Source: PubChem BioAssay (Tox21)
Several values for one entry are separate records, joined by “and”; a condition that tells them apart may be missing. Equal values may be shown once. Records with an inconclusive call do not appear. Where a call stands in place of a potency, no number is given. Some compounds were tested as several samples or in several runs, with calls that do not always agree. Activity calls are given as the source filed them. Calls come from the whole dose curve; as a rule, active = well fitted cell-killing curve with a large enough effect in the repeat runs; inconclusive = weak or mixed curves, or effect the other way; inactive = no such curve, though single readings can be large or run the other way.

assay: qHTS assay to identify small molecule antagonists of the thyroid receptor (TR) signaling pathway - cell viability counter screen (AID 743064); conditions: GH3.TRE-Luc viability, CellTiter-Fluor, 24 h; series mostly up to 70.3 µM; note: nearly all actives have a fitted effect of over 50% in size
Text: National Center for Advancing Translational Sciences [NCATS]
NIH Chemical Genomics Center [NCGC]
U.S. Environmental Protection Agency [EPA]
National Institutes of Environmental Health Sciences [NIEHS]
National Toxicology Program [NTP]
U.S. Food and Drug Administration [FDA]
Thyroid receptor (TR), a nuclear hormone receptor, plays an important role in development, proliferation, differentiation, metabolism, brain function, and cardiovascular system. […] To profile the Tox21 10K compound library in TR signaling, a cell-based GH3-TRE-Luc assay (GH3.TRE-Luc cell line, developed by the laboratory of Dr. Albertinka J. Murk, Wageningen University) was used to measure the inhibition of TR. GH3 (rat pituitary tumor) cells stably expressing a TR activity sensor consisting of two TR response elements and a luciferase reporter gene. The cytotoxicity of the Tox21 compound library against the GH3.TRE-Luc cell line was tested in parallel by measuring the cell viability using CellTiter-Fluor assay (Promega, Madison, WI) in the same wells.
Tox21 Assay Protocol Summary:
GH3.TRE-Luc cells were dispensed at 1500 cells/4 uL/well into 1536-well white solid bottom plates using a Multidrop Combi dispenser (Thermo Fisher Scientific Inc., Waltham, MA). After the assay plates were incubated at 37 C for 4 hours, 23 nL of library compound or DMSO controls was transferred to the assay plates by a pintool station (Kalypsys, San Diego, CA), followed by addition of 1 ul of T3 (1 nM, final concentration in the wells) to stimulate TR transactivation. The assay plates were incubated at 37 C for 23.5 h, and then 1 uL of CellTiter-Fluor reagent (Promega, Madision, WI) of measuring cytotoxicity was added to each well using a Bioraptr Flying Reagent Dispenser (FRD) workstation (Beckman Coulter, Indianapolis, IN, USA). The plates were incubated at 37C and 5% CO2 for additional 30 min, and fluorescence intensity was measured by a ViewLux plate reader (PerkinElmer, Shelton, CT).
Potency is the fitted concentration of half-maximal effect.

Row | SMILES | Potency
1 | CN(C)C(=N)N=C(N)N | inactive
2 | O=C(COc1ccc(Cl)cc1)N1CCN(Cc2ccc3c(c2)OCO3)CC1 | inactive
3 | OC1CCCCCCCCCCC1 | inactive
4 | C=CC(C)(CCC=C(C)C)OC(C)=O (stereo not given) | inactive
5 | O=C(O)c1ccccc1Nc1cccc(C(F)(F)F)c1 | inactive
6 | COC(=O)c1ccccc1 | inactive
7 | Cc1ccc2c(n1)Oc1ccc(C(C)C(=O)OCC(=O)N(C)C)cc1C2 (stereo not given) | inactive
8 | CC(C)=CCCC(C)CCO (stereo not given) | inactive
9 | O=C1c2cccc(O)c2C(=O)c2c(O)cccc21 | inactive
10 | COc1ccccc1/C=C/C=O | 55.9 µM (active)
11 | CC(C)(C)NC(=O)[C@H]1CC[C@H]2[C@@H]3CC[C@H]4NC(=O)C=C[C@]4(C)[C@H]3CC[C@]12C | inactive
12 | Nc1ccc(Cl)cc1Cl | inactive
13 | COc1cccc2c1C(=O)c1c(O)c3c(c(O)c1C2=O)C[C@@](O)(C(=O)CO)C[C@@H]3O[C@H]1C[C@H](N)[C@H](O)[C@H](C)O1 | inactive and 1.68 µM (active) and 122 nM (active)
14 | Cc1cccc([N+](=O)[O-])c1C | inactive
15 | C[C@]12CCC(=O)C=C1CC[C@@H]1[C@@H]2C(=O)C[C@@]2(C)[C@H]1CC[C@]2(O)C(=O)CO | inactive
16 | Nc1ccccc1N | inactive
17 | CC(=O)C1(C)CC2=C(CCCC2(C)C)CC1C (stereo not given) | inactive
18 | c1cc(N(CC2CO2)CC2CO2)ccc1OCC1CO1 (stereo not given) | 19.4 µM (active) and 27.3 µM (active)
19 | c1ccc2sc(SSN3CCOCC3)nc2c1 | 15.3 µM (active) and 24.3 µM (active)
20 | CN(C)CCN(Cc1cccs1)c1ccccn1 | inactive

Row | SMILES | Potency
21 | c1ccc2c(c1)Oc1ccccc1S2 | inactive
22 | C/C=C/C(=O)O | inactive
23 | C=C(C)C1CC=C(C)CC1 (stereo not given) | inactive
24 | CCCCCCCCCC(=O)OC | inactive
25 | C=C(C)C(=O)OCCOC(=O)C(=C)C | inactive
26 | CC(C(=O)O)c1cccc(C(=O)c2ccccc2)c1 (stereo not given) | inactive
27 | CC1=CCC(C(C)(C)O)CC1 (stereo not given) | inactive
28 | c1ccc2c(c1)c1cccc3ccc4cccc2c4c31 | inactive
29 | CCCCCCCCCCCO | inactive and 30.6 µM (active)
30 | O=c1oc(=O)c2cc3c(=O)oc(=O)c3cc12 | inactive
31 | O=CCc1ccccc1 | inactive
32 | COc1c(Cl)c(Cl)c(Cl)c(Cl)c1Cl | inactive
33 | CCCc1c(OCCCCc2nn[nH]n2)ccc(C(C)=O)c1O | inactive
34 | O=C(Nc1ccc(Cl)cc1)Nc1ccc(Cl)c(Cl)c1 | 4.22 µM (active) and 3.44 µM (active)
35 | COc1cc([C@@H]2c3cc4c(cc3[C@H](O)[C@H]3COC(=O)[C@H]23)OCO4)cc(OC)c1OC | 0.0432 µM (active)
36 | CCCCc1oc2ccccc2c1C(=O)c1cc(I)c(OCCN(CC)CC)c(I)c1 | 13.3 µM (active) and 26.6 µM (active) and 21.9 µM (active)
37 | C#C[C@]1(O)CC[C@H]2[C@@H]3CCc4cc(OC)ccc4[C@H]3CC[C@@]21C | inactive
38 | O=C=Nc1ccc(Cc2ccc(N=C=O)cc2)cc1 | inactive
39 | Cn1cnc([N+](=O)[O-])c1Sc1ncnc2nc[nH]c12 | inactive
40 | CCOC(=O)C(C#N)=C(c1ccccc1)c1ccccc1 | inactive
